# The supplement of paper PMC12636033
# ± gives the standard deviation of the averaged measurements. The full ranking holds about 33,000 sequences; the median of “E-score (rank enrichment, -0.5 to 0.5)” is about -0.0068, and the highest 2% start at about 0.24. The entries come from a sample that favours the highest values as a whole.
# Test system: muMax20 (Max(13-93) K31hArg/K57hArg, M65Nle)
# Assay: PBM 8-mer E-score (E-score (rank enrichment, -0.5 to 0.5)); higher = stronger preferential binding
# Protocol: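 Protein binding microarray (universal PBM chip covering all 10-mers in fixed probe flanks) with chemically synthesized human Max(13-93) bHLH-LZ analogs (not full-length Max) bearing noncanonical residues (hArg, Tha, Aib, Nle at 65) and aromatic Cys staples. Read-out per 8-mer (and its reverse complement): E-score (rank-based enrichment, -0.5 to 0.5) and Z-score of median probe intensity.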
row,Sequence,PBM 8-mer E-score
1,AAGTGTAA,-0.0103 ± 0.021
2,TCATGAGA,0.111 ± 0.0016
3,AAAAAGCA,0.218 ± 0.046
4,GATGCTGA,-0.131 ± 0.16
5,CCGTAAAG,0.104 ± 0.11
6,ATATTACA,0.137 ± 0.011
7,ATTCACAG,-0.0684 ± 0.13
8,ATGCGATA,-0.0659 ± 0.018
9,AAACTCGG,-0.00029 ± 0.062
10,TACCGGAA,-0.106 ± 0.24
11,ATTAGTAA,0.246 ± 0.00033
12,CGAAACAG,-0.176 ± 0.0078
13,CCCACCCC,0.258 ± 0.018
14,AATTTGAA,0.149 ± 0.027
15,CCGTGCAA,-0.0343 ± 0.018
16,ACATATGG,0.12 ± 0.078
17,TAAGCATA,0.11 ± 0.096
18,ACCTATGA,-0.136 ± 0.034
19,AATATATT,0.244 ± 0.0097
20,AACACATG,0.317 ± 0.053
21,CAAACATG,0.229 ± 0.044
22,CAGAACTC,-0.171 ± 0.057
23,CATGTCTC,0.256 ± 0.015
24,ACATTATA,0.21 ± 0.031
25,AACCAGTT,0.0717 ± 0.038

row,Sequence,PBM 8-mer E-score
1,CCAATCCG,-0.198 ± 0.078
2,ATGTCTAC,-0.0533 ± 0.013
3,ATATGATA,0.273 ± 0.081
4,AATATAGT,0.219 ± 0.013
5,ACTATGTG,0.109 ± 0.069
6,AATGTTGA,-0.00564 ± 0.1
7,ACGCGTGG,0.183 ± 0.12
8,GTCATACA,0.118 ± 0.021
9,ATTAAATA,0.2 ± 0.025
10,AATCACGC,0.196 ± 0.096
11,TACTTCTA,0.272 ± 0.091
12,ATACCTCC,-0.0216 ± 0.038
13,CAAATATA,0.162 ± 0.027
14,CTAATAAC,0.19 ± 0.074
15,CACGAATG,0.101 ± 0.063
16,ACGTGTGA,0.19 ± 0.11
17,TAACGTGA,0.101 ± 0.052
18,ACATGTAA,0.249 ± 0.034
19,AGTAATAG,0.227 ± 0.078
20,TACATAGA,0.163 ± 0.051
21,CGTTATAC,0.036 ± 0.026
22,GGAATTAA,0.1996 ± 0.0018
23,AAATGTGC,0.121 ± 0.067
24,CTACCGCC,-0.156 ± 0.014
25,CATAAAAC,0.209 ± 0.058

row,Sequence,PBM 8-mer E-score
1,CATAAAAG,0.138 ± 0.11
2,GTATAACA,0.228 ± 0.019
3,CGATATAG,0.044 ± 0.12
4,ATCCTGTC,-0.0955 ± 0.045
5,ATAACTAG,0.0985 ± 0.14
6,TATAGTCA,0.246 ± 0.027
7,ATCGTCGA,-0.133 ± 0.025
8,AGACAATC,0.0672 ± 0.021
9,CCGTCCCA,0.0086 ± 0.03
10,AAAAGCTG,0.271 ± 0.081
11,ACACACGA,0.188 ± 0.037
12,CCCACAAA,0.183 ± 0.015
13,ACACGTCT,0.0471 ± 0.065
14,GCGGAACC,-0.175 ± 0.0029
15,CGCATTAA,-0.00237 ± 0.005
16,ATATTTAA,0.344 ± 0.013
17,AATATATG,0.208 ± 0.089
18,AAATCAAA,0.2624 ± 0.00016
19,TGTAGTAA,0.258 ± 0.033
20,CAATACCA,0.149 ± 0.042
21,ATTAAACG,0.287 ± 0.003
22,ATTGTATA,0.131 ± 0.13
23,ATACAAAT,0.273 ± 0.038
24,CGGCGACC,-0.159 ± 0.097
25,CGCTGATA,-0.0375 ± 0.12

row,Sequence,PBM 8-mer E-score
1,GAGTCGGC,-0.146 ± 0.055
2,GCACATGC,0.166 ± 0.06
3,AAACCCAT,0.0906 ± 0.057
4,AGACATAT,0.29 ± 0.014
5,ATTTGATA,0.176 ± 0.046
6,CAATATTC,0.0728 ± 0.011
7,ATTCATTG,0.148 ± 0.014
8,ATTCCACA,0.101 ± 0.1
9,CGGAGCAC,-0.157 ± 0.021
10,CGAGATCC,-0.163 ± 0.13
11,ATAATACG,0.19 ± 0.015
12,TACATAAA,0.239 ± 0.025
13,GAGAGTCA,0.0012 ± 0.088
14,GTCTTCCA,-0.0719 ± 0.098
15,AACCCCAA,0.259 ± 0.015
16,TATGATAA,0.181 ± 0.063
17,ACGTGGTG,0.336 ± 0.015
18,CAGTCCGG,-0.297 ± 0.023
19,CTTAAATA,0.0909 ± 0.014
20,CAAAGACA,0.129 ± 0.0062
21,GAGGGGCC,-0.0409 ± 0.045
22,TAATCACA,0.264 ± 0.042
23,ACGTGTTC,0.292 ± 0.0076
24,CTGGACTC,-0.0856 ± 0.022
25,CCCACGGA,-0.0746 ± 0.039

row,Sequence,PBM 8-mer E-score
1,TATAATAA,0.315 ± 0.015
2,CATAATAG,0.229 ± 0.017
3,AAGTGCAT,0.132 ± 0.029
4,GATAGAGC,-0.15 ± 0.001
5,GATTATTA,0.118 ± 0.064
6,CTTAGTAA,0.0409 ± 0.1
7,GAGATGTA,0.104 ± 0.017
8,ACACGCGT,0.238 ± 0.014
9,ACTGTTCC,-0.187 ± 0.12
10,CATGATAA,0.263 ± 0.034
11,GACGGATA,-0.139 ± 0.049
12,TATAATCA,0.247 ± 0.037
13,CATGCAAG,0.118 ± 0.015
14,TAATTGTA,0.146 ± 0.091
15,AATGTGGG,0.142 ± 0.14
16,ACCACCGC,-0.0018 ± 0.023
17,ATACGTGA,0.068 ± 0.019
18,ACGTGTGG,0.227 ± 0.071
19,ATACATAG,0.181 ± 0.13
20,ATAAAACA,0.31 ± 0.025
21,GTACTACA,0.262 ± 0.072
22,CATCCATC,0.0727 ± 0.029
23,AATGGTAT,0.213 ± 0.019
24,AATTAGCA,0.159 ± 0.046
25,AACATGTT,0.22 ± 0.04

row,Sequence,PBM 8-mer E-score
1,AGCCTGCA,0.0231 ± 0.12
2,GAACCTAC,-0.16 ± 0.037
3,ACGTGGCA,0.256 ± 0.033
4,ACTTTCTA,0.237 ± 0.046
5,CCCTTATA,0.199 ± 0.086
6,GGTAGAAA,0.0368 ± 0.022
7,AAACGTGG,0.201 ± 0.0053
8,CGTCTGGA,-0.178 ± 0.11
9,TAATATAA,0.232 ± 0.018
10,ATAGCGTG,0.161 ± 0.019
11,GCAGGTGA,-0.0216 ± 0.0013
12,CGCACGCG,0.171 ± 0.035
13,AACTGTAG,-0.00575 ± 0.073
14,AAATAATA,0.232 ± 0.013
15,CGGTAACA,-0.0167 ± 0.022
16,ACTACAAG,0.135 ± 0.062
17,GAAGAACA,0.127 ± 0.031
18,CTATGCCC,-0.0261 ± 0.02
19,CTCGCCTC,-0.157 ± 0.053
20,AGTTATAC,0.143 ± 0.075
21,ACGATAGA,-0.0358 ± 0.083
22,GCAGATCA,-0.15 ± 0.0073
23,CGAATTTC,0.0312 ± 0.1
24,ATAAAGCG,0.0396 ± 0.047
25,AACATGTG,0.353 ± 0.042

row,Sequence,PBM 8-mer E-score
1,ACGGCACC,-0.104 ± 0.13
2,ACAACAAG,0.262 ± 0.017
3,ATCATGTG,0.247 ± 0.12
4,AGCCGTTG,-0.0362 ± 0.068
5,GAAGGTGC,-0.0729 ± 0.043
6,CCTGTATA,0.116 ± 0.042
7,CTAGTAAA,0.0505 ± 0.014
8,AGCCGATG,-0.155 ± 0.04
9,CTGACTAC,-0.0404 ± 0.19
10,CAGCAGGG,-0.114 ± 0.086
11,CAGTGGCC,-0.25 ± 0.067
12,AAGAACTC,-0.0481 ± 0.11
13,AATGTTGG,0.0876 ± 0.073
14,TGTGCACA,0.221 ± 0.046
15,ATCTAACA,0.0591 ± 0.057
16,AGCATTAG,0.142 ± 0.042
17,GTACGATA,0.163 ± 0.033
18,GTATAAAC,0.137 ± 0.05
19,ATGATATA,0.266 ± 0.048
20,GGCACAGA,-0.0856 ± 0.03
21,AAAATTTG,0.12 ± 0.17
22,CCGTGTCG,-0.1658 ± 0.00081
23,AAATAAAA,0.252 ± 0.023
24,GCATATGA,0.186 ± 0.04
25,AGTCGTGC,-0.11 ± 0.024
